Data: ChEMBL document CHEMBL1201862, “PubChem BioAssay data set” (2004)
Hit rate of the full screen: of about 400,000 compounds, about 2,100 (0.53%) were called active. About 14% were inconclusive and are not listed. The rule behind the calls is not given here. Many of the other results were omitted from the sample, so actives are more common in it than they were.

The compounds below were run against Ataxin-2 (Homo sapiens) (UniProt Q99700) (assay: qHTS for Inhibitors of ATXN expression.).
Ataxin-2 (Homo sapiens), sequence (Q99700 whole entry): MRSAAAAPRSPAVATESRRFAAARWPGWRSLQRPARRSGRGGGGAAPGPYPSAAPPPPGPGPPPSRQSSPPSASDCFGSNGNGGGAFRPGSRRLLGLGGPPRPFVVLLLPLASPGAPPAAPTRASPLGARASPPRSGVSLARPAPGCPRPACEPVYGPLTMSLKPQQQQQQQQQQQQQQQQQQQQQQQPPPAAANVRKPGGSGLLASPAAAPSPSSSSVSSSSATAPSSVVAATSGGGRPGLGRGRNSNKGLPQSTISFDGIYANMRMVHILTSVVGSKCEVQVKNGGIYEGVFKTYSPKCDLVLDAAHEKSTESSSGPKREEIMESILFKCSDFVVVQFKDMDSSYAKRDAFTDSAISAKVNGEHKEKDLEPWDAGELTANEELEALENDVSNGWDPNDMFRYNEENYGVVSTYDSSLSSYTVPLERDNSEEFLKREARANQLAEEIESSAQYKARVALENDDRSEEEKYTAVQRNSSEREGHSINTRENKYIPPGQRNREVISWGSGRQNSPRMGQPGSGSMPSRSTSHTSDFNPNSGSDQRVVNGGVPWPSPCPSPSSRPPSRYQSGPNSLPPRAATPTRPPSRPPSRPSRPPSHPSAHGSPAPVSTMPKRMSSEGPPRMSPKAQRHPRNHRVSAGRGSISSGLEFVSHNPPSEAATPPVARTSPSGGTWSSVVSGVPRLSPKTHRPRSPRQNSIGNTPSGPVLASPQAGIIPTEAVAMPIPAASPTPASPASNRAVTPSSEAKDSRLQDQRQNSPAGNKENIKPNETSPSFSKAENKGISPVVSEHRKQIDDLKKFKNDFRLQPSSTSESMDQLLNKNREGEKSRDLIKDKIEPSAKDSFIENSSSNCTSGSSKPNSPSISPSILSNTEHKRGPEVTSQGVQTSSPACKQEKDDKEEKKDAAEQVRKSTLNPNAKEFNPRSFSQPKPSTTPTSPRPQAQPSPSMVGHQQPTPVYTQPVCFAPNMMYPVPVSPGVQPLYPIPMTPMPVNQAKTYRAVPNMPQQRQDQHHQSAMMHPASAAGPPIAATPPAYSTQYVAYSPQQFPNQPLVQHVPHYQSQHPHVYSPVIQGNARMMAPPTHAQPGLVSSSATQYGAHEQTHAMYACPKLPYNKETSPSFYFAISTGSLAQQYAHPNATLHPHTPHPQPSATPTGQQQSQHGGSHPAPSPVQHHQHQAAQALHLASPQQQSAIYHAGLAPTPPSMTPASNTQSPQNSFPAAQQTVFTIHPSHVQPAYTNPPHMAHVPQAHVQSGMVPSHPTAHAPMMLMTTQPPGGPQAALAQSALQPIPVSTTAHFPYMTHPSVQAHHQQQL
Type: functional
In the case of `COc1c2c(c3c(c1OC)c(=O)c1ccccc1n3C)OCO2`, the Potency is reported as “inactive”.
With `C=CCNC(=O)/C(C#N)=C/c1c(N2CCN(c3ccccc3)CC2)nc2c(C)cccn2c1=O` the Potency was “inactive”.
With `O=C(NCc1ccc(F)cc1)c1ccc(CS(=O)(=O)c2ccc(Br)cc2)o1` the Potency was “inactive”.
For `CCOc1cc(C2C3=C(CCCC3=O)N(CCC(=O)O)C3=C2C(=O)CCC3)ccc1OS(=O)(=O)c1ccc(C)cc1`, the Potency was “inactive”.
For `O=[N+]([O-])c1cccc(C2CC(c3ccccc3)=NN2c2ccccc2)c1` (centres undefined), the Potency was “inactive”.
`CC(C)(C)c1ccc(CN2N=Nc3ccccc3S2(=O)=O)cc1` was tested, and the Potency was 39.8 µM (active).
In the case of `CC(C)(C)NC(=S)N/N=C\c1ccc(-c2ccc([N+](=O)[O-])cc2)o1`, the Potency is reported as “inactive”.
`Cc1ccc(C(=O)Nc2nc3n(n2)C(c2ccccc2)C=C(c2ccccc2)N3)cc1` (centres undefined) was tested, and the Potency was “inactive”.
For `Nc1ccc(SCc2nc3cccc4c3n2CCC4)cc1`, the Potency was “inactive”.
In the case of `N=c1c(C(=O)NCc2ccc(F)cc2)cc2c(=O)n3ccccc3nc2n1Cc1cccnc1`, the Potency is reported as “inactive”.
For `COc1cc2nc(/C=C/c3cc(OC)c(OC)c(OC)c3)sc2cc1SC`, the Potency was “inactive”.
In the case of `Cc1ccc(CN2CCSCC2)cc1`, the Potency is reported as “inactive”.
In the case of `O=C(Nc1ccc[n+](-c2nc3ccccc3nc2[N-]S(=O)(=O)c2ccccc2)c1)c1ccc(Cl)cc1`, the Potency is reported as 11.2 µM (active).
In the case of `O=C(NCCc1ccc(F)cc1)c1cccc2c1C(=O)c1ccc(N3CCC(Cc4ccccc4)CC3)cc1S2(=O)=O`, the Potency is reported as “inactive”.
In the case of `N#C/C(=C/c1ccc(F)cc1)c1nnc(NC(=O)c2ccccc2)s1`, the Potency is reported as “inactive”.
In the case of `CCN(CC)CCNC(=O)CSc1c2c(nc3cc(Cl)ccc13)CCCC2`, the Potency is reported as 35.5 µM (active).
With `CCOc1ccc(N2CC(C(=O)Nc3ccc(S(=O)(=O)NCC4CCCO4)cc3)CC2=O)cc1` (centres undefined) the Potency was “inactive”.
In the case of `Cc1ccc(S(=O)(=O)N2CCCc3cc(NS(=O)(=O)c4ccccc4)ccc32)cc1`, the Potency is reported as 39.8 µM (active).
For `Cc1ccc2oc(=O)c3cnn(CC(=O)Nc4ccccc4N4CCN(C)CC4)c3c2c1`, the Potency was 7.08 µM (active).
For `O=C(Cn1ccc([N+](=O)[O-])n1)NCc1ccccc1`, the Potency was “inactive”.
For `Cc1ccccc1/C=C/c1cccc[n+]1C`, the Potency was “inactive”.
For `CN1CCc2c(sc3c2C(=O)NC(c2ccccc2)N3)C1` (centres undefined), the Potency was “inactive”.
With `O=C1c2ccccc2-c2ncnc3c(N4CCOCC4)cc(N4CCOCC4)c1c23` the Potency was 17.8 µM (active).
With `O=C(O)c1cc2cccc(S(=O)(=O)N3CCCCC3)c2cc1O` the Potency was “inactive”.
For `COc1cc(C(CCN2CCCC2)c2c(OC)cc(OC)c3c(-c4ccccc4)cc(=O)oc23)cc(OC)c1OC` (centres undefined), the Potency was 22.4 µM (active).
In the case of `CN(C1CCCCC1)S(=O)(=O)c1ccc(SCC(=O)C(C)(C)C)nc1`, the Potency is reported as “inactive”.
`Cc1ccnc(N2C(=O)c3cccc4c([N+](=O)[O-])ccc(c34)C2=O)c1` was tested, and the Potency was “inactive”.
With `O=c1cc(Cl)c(-c2ccccc2)nn1Cc1ccc(Cl)cc1` the Potency was “inactive”.
For `CC(C)(C)c1ccc(OCC(=O)Nc2cccc(S(=O)(=O)NC3=NCCCCC3)c2)cc1`, the Potency was “inactive”.
In the case of `CN(C)/C=N/c1nc2ccccc2nc1N1CCCC1`, the Potency is reported as “inactive”.
In the case of `CCC1CCCCN1CCCNC(=O)c1cc2c(Cl)nc3ccccc3c2s1` (centres undefined), the Potency is reported as 31.6 µM (active).
In the case of `CC1CCCc2sc3ncn(N)c(=N)c3c21` (centres undefined), the Potency is reported as “inactive”.
`COc1ccc(C(=O)N2CCNC(=O)C2CC(=O)Nc2ccc(C)cc2)cc1` (centres undefined) was tested, and the Potency was “inactive”.
In the case of `CCn1c(SCC(=O)Nc2cccc(C)c2)nc2nc3c(cc2c1=O)COC(C)(C)C3`, the Potency is reported as “inactive”.
With `CC[C@H](CO)Oc1cc(NCc2cccc(N)c2)c2ncn(C(C)C)c2c1` the Potency was 31.6 µM (active).
In the case of `Cc1cccn2c(=O)c3cc(C(=O)NCC4CCCO4)c(=N)n(Cc4cccnc4)c3nc12` (centres undefined), the Potency is reported as “inactive”.
With `CCN(CC)c1ccc(/C=C(\C#N)C(=O)NCc2ccccc2)cc1` the Potency was “inactive”.
`Cc1[nH]c2ccccc2c1C(O)CN1CCC2(CC1)OCCO2` (centres undefined) was tested, and the Potency was “inactive”.
For `COc1ccc(-c2cc(-c3cccs3)nc3sc(C#N)c(N)c23)cc1`, the Potency was “inactive”.
In the case of `O=[N+]([O-])c1c(Nc2ccc(O)cc2)cc(Cl)c2nonc12`, the Potency is reported as 2.24 µM (active).
In the case of `COc1ccc(CNCc2c(O)c(Cl)cc3c(C)c(C)c(=O)oc23)c(OC)c1`, the Potency is reported as “inactive”.
For `Cc1ccccc1NC(=O)Nc1nnc(Cc2ccc([N+](=O)[O-])cc2)s1`, the Potency was 11.2 µM (active).
`Cc1cc(C)c(C#N)c(SCC(=O)Nc2nonc2N)n1` was tested, and the Potency was “inactive”.
For `Nc1ccc2[nH]c(-c3ccc(-c4nc5cc(N)ccc5[nH]4)cc3)nc2c1`, the Potency was “inactive”.
With `O=C(C[n+]1ccc2c(c1)nnn2-c1ccccc1)c1ccc(Cl)cc1` the Potency was “inactive”.
In the case of `COc1cccc(-c2nnc(NC(=O)c3ccc(Cl)s3)o2)c1`, the Potency is reported as 25.1 µM (active).
`COc1cc(OC)cc(-c2sc3ccc(OC)cc3c2C#CC2(N)CCCCC2)c1` was tested, and the Potency was 39.8 µM (active).
For `Cc1c(CN2CCCC(C(=O)Nc3cccc(-n4cccn4)c3)C2)cnn1C` (centres undefined), the Potency was “inactive”.
`OCCN(Cc1ccccc1)C(S)=Nc1ccc(F)cc1` was tested, and the Potency was “inactive”.
`O=C(CCN1CCc2ccccc2C(O)(c2ccccc2)C1)c1ccc2c(c1)OCCO2` (centres undefined) was tested, and the Potency was 39.8 µM (active).
`COc1ccccc1NC(=O)c1sc2nc(Cc3ccccc3)cc(C(F)(F)F)c2c1N` was tested, and the Potency was “inactive”.
For `O=C(NC1CC1)c1cccc(S(=O)(=O)N2CCOCC2)c1`, the Potency was “inactive”.
With `Cc1cc(N2CCN(C)CC2)nc2ccc(NC(=O)CCC3CCCC3)cc12` the Potency was “inactive”.
With `O=C(CSc1cccc2cccnc12)N/N=C/c1cccnc1` the Potency was 39.8 µM (active).
For `O=c1c(Cl)c(Cl)cnn1Cc1ccc(F)cc1`, the Potency was 39.8 µM (active).
With `COc1cc(OC)c(NC(C)C(=O)NCc2ccccc2)cc1Cl` (centres undefined) the Potency was “inactive”.
With `CC(=O)Nc1cc(OC(C)=O)c2nonc2c1OC(C)=O` the Potency was 39.8 µM (active).
With `COc1ccc(NC(=O)c2cc3c(=O)n(C)c4ccccc4c3s2)cc1OC` the Potency was “inactive”.
In the case of `Nc1ccc(OC(=O)Nc2ccc(O)cc2)cc1`, the Potency is reported as “inactive”.
In the case of `COc1ccc(CNC(=O)CNS(=O)(=O)c2cccs2)cc1`, the Potency is reported as “inactive”.
With `Cc1ccc(C(C(=O)NCC2CCCO2)N(C(=O)c2snc(C(N)=O)c2N)c2ccccc2F)o1` (centres undefined) the Potency was “inactive”.
`CCOC(=O)c1cnc(-n2nc(C)cc2C)nc1Nc1ccc(O)cc1` was tested, and the Potency was “inactive”.
`c1ccc(-c2cnn3c(-c4ccccc4)c(-c4ccccc4)nc3n2)cc1` was tested, and the Potency was “inactive”.
`CCOc1ccc2nc3ncccc3c(O)c2c1` was tested, and the Potency was “inactive”.
